Source: PubChem (Sanford-Burnham Center for Chemical Genomics)
This is a sample that favours compounds with a hit; in the whole collection about 2.9% have one here.
H9c2 protect – myocardial damage modulation in H9c2 cells. H9c2 cardiomyocytes, H2O2 injury protection, ATPLite, 2 h. protection from H2O2 cell death, % at 20 µM. AID 588492. 0.63% of 360,000 active;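 active = compounds giving at least 50% protection of heart cells from peroxide-induced death in the single-dose screen, raw or plate-pattern-corrected value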;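 note: 0% = DMSO wells with peroxide and 100% = DMSO wells without peroxide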
TAG inh – reduces triacylglycerol accumulation in H9c2 cells; Nile Red lipid (TAG) fluorescence; cells loaded with 200 µM oleic acid; inhibition, % at 12.5 µM; 0.66% of 230,000 active; AID 651582;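 active = pattern-corrected inhibition of lipid staining of at least 50% with the nuclear-stain viability signal not falling by more than 50%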;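 note: 0% = DMSO wells and 100% = triacsin C control wells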
NadD block – inhibitors of Staphylococcus aureus NadD; purified NadD enzyme, colorimetric absorbance read-out; inhibition, % at 20 µM; 0.78% of 360,000 active; in the data active = inhibition above about 26%
A3G deaminase – blocks human APOBEC3G single-stranded DNA deamination; inhibition, % at 20 µM; 0.28% of 330,000 active; recombinant A3G, ssDNA deamination FAM/TAMRA fluorescence; Q9HC16; AID 493012;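 active = inhibition of at least 40% at 20 µM, with no more than 30% in the related APOBEC3A deaminase screen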;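 note: plate controls were DMSO wells with A3G for no effect and wells lacking A3G enzyme for full effect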
Target sequence (Q9HC16 whole entry, looked up): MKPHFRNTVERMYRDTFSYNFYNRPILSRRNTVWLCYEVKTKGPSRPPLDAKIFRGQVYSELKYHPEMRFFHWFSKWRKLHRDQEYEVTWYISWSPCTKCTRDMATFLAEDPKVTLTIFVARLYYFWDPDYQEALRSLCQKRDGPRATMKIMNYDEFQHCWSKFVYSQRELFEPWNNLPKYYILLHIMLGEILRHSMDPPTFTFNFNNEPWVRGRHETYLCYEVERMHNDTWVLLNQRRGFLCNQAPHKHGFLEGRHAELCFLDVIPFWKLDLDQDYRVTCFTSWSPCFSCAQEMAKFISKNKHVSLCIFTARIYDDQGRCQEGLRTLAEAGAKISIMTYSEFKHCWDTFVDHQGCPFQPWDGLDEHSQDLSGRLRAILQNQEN
PfG6PD inh – PfG6PD (Plasmodium falciparum) enzyme inhibition. inhibition, % at 20 µM. 0.78% of 350,000 active. PfGluPho enzyme, NADPH resazurin-diaphorase fluorescence. AID 504690;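 active = inhibition reaching at least a set limit at 20 µM in the primary screen, cut at about 59% in these data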;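 note: 0% = DMSO wells with substrate and 100% = DMSO wells lacking glucose-6-phosphate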
APOBEC3A inh – human APOBEC3A DNA deaminase inhibition; P31941; recombinant A3A, FAM/TAMRA ssDNA deamination fluorescence; inhibition, % at 20 µM; 0.41% of 330,000 active;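 active = at least 40% inhibition at 20 µM here, with at most 30% in a related deaminase screen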;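 note: plate controls were A3A with DMSO for no effect and wells lacking A3A enzyme for full effect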
Target sequence (P31941 whole entry, looked up): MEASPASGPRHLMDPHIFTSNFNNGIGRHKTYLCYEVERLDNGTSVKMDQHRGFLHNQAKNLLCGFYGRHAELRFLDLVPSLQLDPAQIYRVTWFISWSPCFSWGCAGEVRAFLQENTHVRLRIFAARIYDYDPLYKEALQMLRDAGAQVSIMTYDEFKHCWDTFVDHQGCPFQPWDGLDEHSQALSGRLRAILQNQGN
* hit, by the source's call.

How did CCCCOc1ccc(C(=O)Nc2ccc(C)cc2[N+](=O)[O-])cc1 do in these assays?
H9c2 protect: -2; NadD block: 6; A3G deaminase: 1; PfG6PD inh: 0; APOBEC3A inh: 4

Results for COC(=O)c1cc2c(C)c(C)c3ccccn3c-2c1C(=O)OC ?
H9c2 protect: 62*; TAG inh: -13; NadD block: 2; A3G deaminase: -1; PfG6PD inh: 19; APOBEC3A inh: -2

What do the screens show for `CCc1nnc(N/N=C\c2ccc(OC(C)=O)c(OC)c2)n1N`?
H9c2 protect: -3; NadD block: -2; A3G deaminase: -3; PfG6PD inh: 33; APOBEC3A inh: -2

What do the screens show for `Cn1cnc(Sc2ncnc3nc[nH]c23)c1[N+](=O)[O-]`?
H9c2 protect: 1; TAG inh: 2; NadD block: -6; A3G deaminase: -10; PfG6PD inh: 61*; APOBEC3A inh: -3

Results for COc1ccc(Cc2c(N)nc(N)nc2N)cc1 ?
H9c2 protect: 22; TAG inh: 8; NadD block: -7; A3G deaminase: -6; PfG6PD inh: -5; APOBEC3A inh: -3

Results for CC(=O)Nc1cc(-c2cccc(NS(C)(=O)=O)c2)cn2c(-c3cccc(C(C)=O)c3)cnc12 ?
H9c2 protect: 78*; TAG inh: -8; NadD block: -7

What do the screens show for `Cc1c(C(=O)N/N=C/c2c(O)ccc3ccccc23)nnn1-c1nonc1N`?
H9c2 protect: 60*; NadD block: 25; A3G deaminase: -12; PfG6PD inh: -11; APOBEC3A inh: -5

How did COc1ccc(OC)c(/C=C2\S/C(=N/NC(=O)c3ccc4ccccc4c3)NC2=O)c1 do in these assays?
H9c2 protect: 58*; NadD block: 70*; PfG6PD inh: -49

Results for C#CCOCCOCCOCCNc1nc(N2CCN(C(=O)CCCCCCCCCCNC(=O)[C@@H](CCC(=O)O)n3cc(CCCCCN)nn3)CC2)nc(N2CCN(C(=O)CCCCCCCCCCNC(=O)[C@H](CCCCN)n3cc(C[C@@H](C)CC)nn3)CC2)n1 ?
H9c2 protect: 1; TAG inh: -2; NadD block: 36*; A3G deaminase: -7; PfG6PD inh: 52; APOBEC3A inh: -4

Results for CCOC(=O)C1CCN(c2cc3c(cc2NC(=O)c2ccccc2Cl)n(C)c(=O)n3C)CC1 ?
H9c2 protect: 56*; NadD block: 5; A3G deaminase: -4; PfG6PD inh: 15; APOBEC3A inh: -5

How did Cc1c(C(=O)OCC(=O)N(CC(C)C)c2c(N)n(Cc3ccccc3)c(=O)[nH]c2=O)oc2ccccc12 do in these assays?
H9c2 protect: -1; TAG inh: 0; NadD block: 10; A3G deaminase: -6; PfG6PD inh: -1; APOBEC3A inh: -2

Results for CC(=NNc1ccc2ccccc2n1)c1ccccc1O ?
H9c2 protect: -16; TAG inh: -1; NadD block: -2; PfG6PD inh: 57

What do the screens show for `CCOc1ccc(NC(=O)C(Cc2ccccc2)N2C(=O)c3cccc4cccc(c34)C2=O)cc1` (stereo not drawn)?
H9c2 protect: 9; NadD block: 8; A3G deaminase: -5; PfG6PD inh: -3; APOBEC3A inh: 0

Results for Cc1noc(C)c1CC(=O)Nc1ccc2c(c1)OCO2 ?
H9c2 protect: -3; TAG inh: -9; NadD block: -5; A3G deaminase: -2; PfG6PD inh: 14; APOBEC3A inh: -1

How did O=C(CSCc1c(F)cccc1Cl)Nc1ccccc1C(=O)N1CCOCC1 do in these assays?
H9c2 protect: 2; TAG inh: 1; NadD block: 3; A3G deaminase: -6; PfG6PD inh: -20; APOBEC3A inh: -2

What do the screens show for `N#C/C(=N/Nc1ccc(OC(F)(F)F)cc1)C(N)=S`?
H9c2 protect: -20; TAG inh: -2; NadD block: 0; A3G deaminase: 14; PfG6PD inh: -11; APOBEC3A inh: 2

How did CS(=O)(=O)Nc1ccc(-c2ccc3nccn3c2)cc1 do in these assays?
H9c2 protect: 52*; TAG inh: 11; NadD block: 6

What do the screens show for `COc1cccc(/C=N/NC(=O)CN2CC(c3ccccc3)CC2=O)c1O` (stereo not drawn)?
H9c2 protect: 56*; TAG inh: -5; NadD block: 2; A3G deaminase: -4; PfG6PD inh: -31; APOBEC3A inh: 1

What do the screens show for `CC(C)(C)C1=CC(=O)C(=O)C(C(C)(C)C)=C1`?
H9c2 protect: 6; NadD block: 18; A3G deaminase: -1; PfG6PD inh: 111*; APOBEC3A inh: 3

Results for CCOc1cc2[nH]c(=O)n(CCc3ccc(OC)c(OC)c3)c(=O)c2cc1OCC ?
H9c2 protect: 5; TAG inh: 59*; NadD block: -3; A3G deaminase: -3; PfG6PD inh: -11; APOBEC3A inh: 3

How did CCCCCCCCCCCCCCCC[n+]1cccc2ccccc21 do in these assays?
H9c2 protect: -22; NadD block: 53*; A3G deaminase: 44; PfG6PD inh: 12; APOBEC3A inh: 62

How did Cc1ccc(C(=O)NC(=S)Nc2ccc(-c3ccc(CO)o3)cc2)cc1 do in these assays?
H9c2 protect: -10; NadD block: 0; A3G deaminase: 2; PfG6PD inh: 7; APOBEC3A inh: 2

What do the screens show for `CCCCn1c(N)c(N(CC(C)C)C(=O)c2ccc(C)c(S(=O)(=O)N3CCCCC3)c2)c(=O)[nH]c1=O`?
H9c2 protect: -1; TAG inh: 0; NadD block: 2; A3G deaminase: -7; PfG6PD inh: -10; APOBEC3A inh: -1

What do the screens show for `CCN1CCN(Cc2ccc(NC(=O)c3cc(NC(=O)c4cncc(-c5ccc(C#N)cc5)c4)cc(OC)c3)cc2C(F)(F)F)CC1`?
H9c2 protect: -2; TAG inh: 95*; NadD block: 30; A3G deaminase: 0; PfG6PD inh: 6; APOBEC3A inh: 2

What do the screens show for `CC1CC(CC(=O)Nc2nc(-c3ccccc3)cs2)C(=O)O1` (stereo not drawn)?
H9c2 protect: 3; NadD block: -5; A3G deaminase: -2; PfG6PD inh: -5; APOBEC3A inh: 6

What do the screens show for `O=C(CSc1nnc(NC2CCCCC2)s1)Nc1ccc2c(c1)C(=O)c1ccccc1C2=O`?
H9c2 protect: 0; TAG inh: 5; NadD block: 46*; A3G deaminase: 4; PfG6PD inh: 2; APOBEC3A inh: 0

Results for Cn1c(CC2C(=O)Nc3ccc(Br)cc32)nc2ccccc2c1=O (stereo not drawn) ?
H9c2 protect: 10; NadD block: 9; A3G deaminase: -7; PfG6PD inh: 9; APOBEC3A inh: -4

What do the screens show for `COc1ccc(/C(C)=N/N=C(N)N)c(O)c1`?
H9c2 protect: -6; TAG inh: 0; NadD block: -6; A3G deaminase: -8; PfG6PD inh: 0; APOBEC3A inh: -1
